Results filed as inconclusive are left out. Calls of active or inactive are those of the source. Rule for the calls: active = hit-call score of the fitted dose curve at least 0.9, where 1 is the maximum; inconclusive = response in the unintended direction; inactive = score below 0.9.
Key:
[1] = TOX21_p53_BLA_p2_viability: Viability Assessment in the Tox21 HCT-116 p53 Agonism Beta-lactamase Assay, Phase 2 (AID 2283591);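 note: actives lower the ATP signal meaning cytotoxicity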
Summary of the method: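 Cytotoxicity readout: CellTiter-Glo ATP luminescence, 30 min at room temperature, after the beta-lactamase read. Cells were HCT116 exposed 16 h at 37C to compounds pin-transferred at 217-fold dilution from DMSO stocks.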

[2] = target: Cellular tumor antigen p53 (Homo sapiens) (UniProt P04637); assay: TOX21_p53_BLA_p3_ratio: Tox21 HCT-116 p53 Agonism Beta-lactamase Assay, Ratio, Phase 3 (AID 2283596)
Summary of the method: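 HCT116 p53-bla cells (4000/well) given compound in DMSO (217-fold dilution) after 5 h, incubated 16 h at 37C. CCF4-AM substrate 2 h at room temperature; 460/530 nm emission ratio, gain fitted against DMSO.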

[3] = target: Cellular tumor antigen p53 (Homo sapiens) (UniProt P04637); assay: TOX21_p53_BLA_p5_ratio: Tox21 HCT-116 p53 Agonism Beta-lactamase Assay, Ratio, Phase 5 (AID 2283599)
Summary of the method: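 Beta-lactamase reporter ratio (blue 460 nm over green 530 nm, 405 nm excitation) after 2 h CCF4-AM loading, in HCT-116 cells exposed 16 h at 37 C to compounds pinned at 217-fold dilution. Increases relative to DMSO baseline scored.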

[4] = target: Cellular tumor antigen p53 (Homo sapiens) (UniProt P04637); assay: TOX21_p53_BLA_p4_ratio: Tox21 HCT-116 p53 Agonism Beta-lactamase Assay, Ratio, Phase 4 (AID 2283601)
Summary of the method: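 Signal is the blue/green (460nm/530nm) ratio of cleaved versus uncleaved CCF4-AM substrate, read after 2 h substrate loading. Cells were HCT116 carrying the p53-responsive beta-lactamase reporter, dosed 16 h at 37C, 5% CO2; CellTiter-Glo measured in parallel.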

[5] = TOX21_p53_BLA_p4_viability: Viability Assessment in the Tox21 HCT-116 p53 Agonism Beta-lactamase Assay, Phase 4 (AID 2283597);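 note: hits lower the luminescence signal meaning cytotoxicity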
Summary of the method: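 Compound exposure of HCT116 cells lasts 16 h at 37C, 5% CO2, with DMSO stocks diluted 217-fold. Cellular ATP is then quantified by CellTiter-Glo luminescence after 30 min at room temperature.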

[6] = target: Cellular tumor antigen p53 (Homo sapiens) (UniProt P04637); assay: TOX21_p53_BLA_p2_ratio: Tox21 HCT-116 p53 Agonism Beta-lactamase Assay, Ratio, Phase 2 (AID 2283592)
Summary of the method: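 An inducible beta-lactamase reporter in HCT116 cells signals p53 pathway activation. After 16 h chemical exposure at 37C, cells load CCF4-AM substrate for 2 h at room temperature; activity is the cleaved/uncleaved emission ratio relative to DMSO.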

[7] = TOX21_p53_BLA_p3_viability: Viability Assessment in the Tox21 HCT-116 p53 Agonism Beta-lactamase Assay, Phase 3 (AID 2283593);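 note: cells exposed to compound for 16 h before reading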
Summary of the method: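 Cellular ATP was quantified by CellTiter-Glo luminescence, read after 30 min at room temperature. Beforehand, HCT116 cells (4000/well) received compound 5 h post-seeding, 217-fold diluted from DMSO, then incubated 16 h at 37C.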

[8] = TOX21_p53_BLA_p5_viability: Viability Assessment in the Tox21 HCT-116 p53 Agonism Beta-lactamase Assay, Phase 5 (AID 2283600)
Summary of the method: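 Counter-readout for cytotoxicity: ATP-dependent luminescence from CellTiter-Glo, read in the beta-lactamase wells after 30 min at RT, following a 16 h compound exposure at 37C.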

Measured: outcome

Cellular tumor antigen p53 (Homo sapiens), sequence (P04637 whole entry, looked up): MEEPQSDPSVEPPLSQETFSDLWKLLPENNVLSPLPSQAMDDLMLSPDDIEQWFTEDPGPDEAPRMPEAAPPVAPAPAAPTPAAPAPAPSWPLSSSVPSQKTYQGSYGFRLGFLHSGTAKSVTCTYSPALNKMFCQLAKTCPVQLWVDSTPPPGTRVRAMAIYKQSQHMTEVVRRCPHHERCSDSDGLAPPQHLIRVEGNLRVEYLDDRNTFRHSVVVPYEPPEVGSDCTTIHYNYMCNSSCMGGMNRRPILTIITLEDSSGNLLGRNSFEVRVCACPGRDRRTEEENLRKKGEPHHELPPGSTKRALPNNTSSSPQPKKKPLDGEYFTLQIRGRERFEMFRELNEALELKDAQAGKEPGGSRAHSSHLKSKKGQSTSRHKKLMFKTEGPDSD

COc1ccc(C=O)cc1O
inactive: [1] | [2] | [3] | [4]

Cc1nnc2n1-c1ccc(Cl)cc1C(c1ccccc1)=NC2
inactive: [1] | [5] | [3] | [4]

CNC(C)CC1CCCCC1 (centres undefined)
inactive: [6] | [7] | [2] | [5] | [3]

CC(C)(C)C(=O)Cl
inactive: [1] | [3] | [8] | [4]

Oc1ccc2c3c1O[C@H]1[C@@H](O)C=C[C@H]4[C@H](C2)NCC[C@@]341
not listed: [1] | [4]
inactive: all other assays above

Brc1ccccc1
inactive: [1] | [5] | [8]

CS(=O)(=O)Cl
inactive: [1] | [5] | [8] | [4]

COc1cc(CC(C)N)cc2c1OCO2 (centres undefined)
inactive: [1] | [2] | [3] | [4]

C[C@H]1[C@@H]2Cc3ccc(O)cc3[C@@]1(C)CCN2C
inactive: [1] | [2] | [3] | [8] | [4]

O=[N+]([O-])c1cc(Cl)c(Cl)c(Cl)c1
inactive: [1] | [2] | [3] | [8]

CC1NCCOC1c1ccccc1 (centres undefined)
inactive: [1] | [2] | [8] | [4]

N[C@@H]1C[C@H]1c1ccccc1
inactive: [6] | [7] | [2] | [5] | [3]

CCCCCCCCP(=O)(O)O
inactive: [1] | [2] | [4]

O=[N+]([O-])c1ccccc1-c1ccccc1
inactive: [1] | [2] | [3] | [8]

O=C(OCCN1CCCCC1)C(O)(c1ccccc1)c1ccccc1
inactive: [1] | [2] | [3] | [4]

CCN(C(C)=O)c1cccc(-c2ccnc3c(C#N)cnn23)c1
inactive: [1] | [3] | [8] | [4]

CN(C)C(=O)Oc1cc(OC(=O)N(C)C)cc(C(O)CNC(C)(C)C)c1 (centres undefined)
inactive: [1] | [2] | [4]

C=CC(=C)C
inactive: [1] | [8]

CCCSC(=O)Cl
inactive: [1] | [8] | [4]

C[C@]12CC[C@H]3[C@@H](CCC4=CC(=O)CC[C@@]43C)[C@@H]1CC[C@@H]2OC(=O)CCc1ccccc1
inactive: [1] | [5] | [3] | [8]

C=CCCC#N
inactive: [6] | [7] | [2] | [5] | [8]

From PubChem BioAssay (EPA / NIEHS)
